# From article PMC4336329 (PLoS ONE, 2015)
# Among all 310,000 compounds or so, about 14,000 (4.5%) showed an effect of 50% or more. Effects have a minus sign here. The sample holds strong results, similar compounds and a random draw of the others, so the mix is not that of the screen.
# Target: human ether-à-go-go-related gene (hERG) potassium channel (human, UniProt Q12809)
# Assay: primary screen, population patch clamp on CHO cells stably expressing hERG; higher = less effect of the substance
# 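Also: peak tail current of the secondary pulse compared with the same well before compound.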
# Chain of human ether-à-go-go-related gene (hERG) potassium channel (Q12809 whole entry, looked up): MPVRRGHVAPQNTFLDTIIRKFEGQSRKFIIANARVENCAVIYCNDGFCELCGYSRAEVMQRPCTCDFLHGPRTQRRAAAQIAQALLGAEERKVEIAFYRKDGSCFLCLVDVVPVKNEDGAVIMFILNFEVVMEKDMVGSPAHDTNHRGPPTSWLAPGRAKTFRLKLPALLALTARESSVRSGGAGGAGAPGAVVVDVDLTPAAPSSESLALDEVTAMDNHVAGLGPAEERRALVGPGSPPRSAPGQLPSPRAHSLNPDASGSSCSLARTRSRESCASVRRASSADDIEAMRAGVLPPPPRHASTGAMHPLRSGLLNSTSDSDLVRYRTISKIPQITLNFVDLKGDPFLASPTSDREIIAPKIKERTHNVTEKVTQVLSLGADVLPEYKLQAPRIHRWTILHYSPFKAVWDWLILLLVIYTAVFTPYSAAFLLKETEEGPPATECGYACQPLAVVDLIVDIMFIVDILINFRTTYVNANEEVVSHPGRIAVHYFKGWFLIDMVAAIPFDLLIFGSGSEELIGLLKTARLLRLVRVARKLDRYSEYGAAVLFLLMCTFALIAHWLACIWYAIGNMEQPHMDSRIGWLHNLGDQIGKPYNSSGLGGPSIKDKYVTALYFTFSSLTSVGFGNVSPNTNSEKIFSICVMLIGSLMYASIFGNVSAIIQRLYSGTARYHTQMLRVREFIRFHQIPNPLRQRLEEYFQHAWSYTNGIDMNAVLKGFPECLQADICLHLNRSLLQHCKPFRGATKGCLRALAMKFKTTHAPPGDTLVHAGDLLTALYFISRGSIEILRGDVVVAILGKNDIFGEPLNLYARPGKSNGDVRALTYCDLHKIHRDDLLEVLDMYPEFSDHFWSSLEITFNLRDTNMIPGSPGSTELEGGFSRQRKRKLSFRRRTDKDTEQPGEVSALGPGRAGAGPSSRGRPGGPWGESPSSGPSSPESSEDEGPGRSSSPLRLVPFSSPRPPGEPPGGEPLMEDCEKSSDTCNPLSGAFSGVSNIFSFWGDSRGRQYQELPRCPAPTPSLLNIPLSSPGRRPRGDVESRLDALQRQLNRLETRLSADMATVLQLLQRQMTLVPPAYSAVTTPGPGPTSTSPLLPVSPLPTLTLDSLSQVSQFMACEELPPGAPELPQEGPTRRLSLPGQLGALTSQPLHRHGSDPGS
row,Compound,"hERG current change (%, negative = inhibition) at 10uM [%]"
1,O=C(Nc1ccc(-n2ccnc2P(=O)(O)c2ccccc2)cc1)c1ccccc1Br,-14.9
2,O=C(NCc1ccc2c(c1)OCO2)C1CC(=O)N(CCc2ccc(Cl)cc2)C1 (stereo not drawn),-54.1
3,Cc1ccc(-c2noc(CN(C(=O)CCCCCN3C(=O)c4ccccc4C3=O)C(C)C)n2)cc1,-15.3
4,COc1cc([C@@H]2c3cc4c(cc3[C@@H](O)[C@H]3COC(=O)[C@H]23)OCO4)cc(OC)c1O[Si](C)(C)C(C)(C)C,17.8
5,CCO[C@@H]1OC(C(=O)Nc2ccccc2)=C[C@H](c2coc3ccccc3c2=O)[C@H]1CCCO,-50.9
6,COc1ccc(N=C2CCCN2CC(N)=O)cc1.Cl,-0.486
7,Cc1cc(C)c(C(N)=O)c(Nc2ccc3c(c2)OCCO3)n1,0.162
8,CC(C)Cc1nnc(NC(=O)C2CC(=O)N(Cc3ccccc3)C2)s1 (stereo not drawn),0.385
9,CCCn1c(=N)c(S(=O)(=O)c2ccc(F)cc2)cc2c(=O)n3ccccc3nc21,-8.53
10,O=C(Nc1ccc(F)cc1)c1cc2ccccc2o1,20
11,CC(NC(=O)CN1CCN(c2ccc(Cl)cc2)CC1)c1ccccc1 (stereo not drawn),-42.7
12,Cc1cc(NC(=O)CSc2nnc3c(C)cc4cc(C)c(C)cc4n23)no1,20
13,OCCC1CN(Cc2cccn2-c2ccccn2)CCN1Cc1ccccc1 (stereo not drawn),-76.5
14,COc1ccc(Nc2nc(N)nc(CSC(=S)N3CCCCC3)n2)cc1,0.179
15,O=C(c1cccc(S(=O)(=O)N2CCOCC2)c1)N(CCc1ccccc1)Cc1ccccc1,-55.4
16,CCc1cccc2c(C(=O)COC(=O)c3ccccc3)c[nH]c12,11.7
17,CCCC(=O)N(CCN(Cc1ccccc1)C(=O)CCC)Cc1ccccc1,-42.5
18,COc1ccc(C2=C(Nc3ccc(C)cc3)c3ccccc3C2=O)cc1,3.57
19,CSc1cccc(NS(=O)(=O)c2ccc(-c3coc(C)n3)cc2)c1,22.6
20,CCOc1ccccc1N1CCN(Cc2cccc(OC)c2O)CC1,-25.8
21,CCCC(=O)NC(=S)Nc1cccc(NC(=O)c2ccc(Cl)cc2Cl)c1,11.6

row,Compound,"hERG current change (%, negative = inhibition) at 10uM [%]"
1,Cc1nc(C(=O)Nc2ccc(Cl)cc2)nn1-c1ccc([N+](=O)[O-])cc1,-58.6
2,O=C(Nc1ccnn1C1CCN(Cc2ccccc2OCCO)CC1)c1cccc(F)c1,-34.8
3,COc1cccc(CCNC(=O)C2CCCN(c3ncnc4c3nc3n4CCCCC3)C2)c1OC (stereo not drawn),-74.7
4,Cc1cc(OCC(=O)NCc2ccccn2)c2c(C)c(C)c(=O)oc2c1,-11.2
5,O=C(CN(Cc1ccco1)C(=O)c1cc(=O)[nH]c2ccccc12)Nc1ccccc1C(F)(F)F,-12
6,O=C(Cn1cnc2ccccc2c1=O)N1CCN(Cc2ccc3c(c2)OCO3)CC1,-14
7,CC(=O)Nc1ccc(S(=O)(=O)NCCC(=O)OCc2ccccc2F)cc1,-8.68
8,O=C(NCCCc1ccccc1)C1CCC(=O)N(Cc2ccc(Cl)cc2)C1 (stereo not drawn),-61.3
9,CCOC(=O)CSc1nnc(-c2ccccc2)o1,7.66
10,CCOC(=O)c1cc(CC)sc1NC(=O)CN1CCN(C(=O)C2CCCO2)CC1 (stereo not drawn),-65.9
11,CCOC(=O)CSc1nnc(NC(=O)c2cc([N+](=O)[O-])cc([N+](=O)[O-])c2)s1,-8.83
12,O=C(Nc1ccc(Br)cc1)C1CCCC1,9.31
13,O=C(O)COc1ccccc1/C=N/NC(=O)CN1CCN(S(=O)(=O)c2ccc(Br)cc2)CC1,4.89
14,N#C/C(C(=O)N1CCOCC1)=C1\Nc2ccccc2S1,2.1
15,O=C(Oc1cccc([N+](=O)[O-])c1)N1CCCCC1,-0.619
16,COCCNC(=O)C1CC2Cn3c(nc4cc5ccccc5cc43)C2N1C (stereo not drawn),-3.93
17,CC(=O)Nc1c2c(nn1-c1ccccc1C)CS(=O)C2 (stereo not drawn),18.7
18,Cn1c(=O)n(Cc2ccccc2)c(=O)c2c1nc1n2CCCN1Cc1ccccc1,-31.1
19,Cc1ccc(S(=O)(=O)N(C)c2c(C)ccc(S(=O)(=O)N3CCN(C)CC3)c2C)cc1,-60.8
20,Cc1ccc(C(=O)N2CCN(c3cc(=O)[nH]nc3-c3ccccc3)CC2)cc1,-41.7
21,Cc1cc(Cl)c(C)c(S(=O)(=O)N2CCN(CC(=O)N3CCOCC3)CC2)c1Cl,-64.8

row,Compound,"hERG current change (%, negative = inhibition) at 10uM [%]"
1,O=C(NCCN1CCCCC1)Nc1ccc(Cl)cc1,-33.7
2,Cc1ccc(/C=C2\SC(=S)N(c3cccnc3)C2=O)o1,6.67
3,CCOc1ccc(C(=O)N2CCN(c3cccc(Cl)c3)CC2)cc1,-73.7
4,CCOC(=O)c1c(C)n(C)c2ccc(OCC(N)=O)cc12,7.9
5,C=CCN(Cc1ccc(Cl)s1)C(=O)CNC(=O)CNC(=O)c1ccc(Cl)cc1Cl,-70.6
6,COC(=O)COc1ccc2cccc(-n3cnnn3)c2c1,12.5
7,CN(CCOc1ccc(Br)cc1)CC(O)COc1ccc(C#N)cc1 (stereo not drawn),-16.3
8,CN(C)S(=O)(=O)c1cccc(NC(=S)N(CCC#N)Cc2cccnc2)c1,-7.37
9,Cc1cnc(=O)[nH]c1SCc1cccc([N+](=O)[O-])c1,2.35
10,COc1ccccc1N(C)C(=O)c1cc(S(=O)(=O)N2CCCC2)cn1C,-3.55
11,Cc1ccc(CSc2ncnc3ccccc23)cc1,11.3
12,COc1ccc(CC(=O)NCC2CCCN(Cc3ccccc3Cl)C2)cc1 (stereo not drawn),4.3
13,O=S1(=O)c2ccccc2N=NN1Cc1ccc(Cl)cc1,16.1
14,Cc1cccc(CN2CCC(C(=O)Nc3ccc(-n4nc(C)cc4C)cc3)CC2)n1,-25.2
15,O=S(=O)(Nc1ccc(Cl)cc1)c1cccc2cccnc12,12.8
16,CC(=O)Nc1ccc2c(COC(=O)CC3Sc4ccccc4NC3=O)cc(=O)oc2c1 (stereo not drawn),-9.75
17,COc1cccc(NC(=O)CN(C)C(=O)c2cc(S(=O)(=O)N3CCCCCC3)ccc2OC)c1,-50.9
18,COc1ccc(CCN=C2SCC(=O)N2C)cc1OC,-4.8
19,CC(NC(=O)c1ccc2c(c1)OCO2)C(c1cccs1)N1CCN(c2ccccc2)CC1 (stereo not drawn),3.68
20,Cc1c(NC(=O)c2ccccc2NC(=O)COc2ccccc2)cccc1C(=O)O,14.2
21,CCOC(=O)C(CC)Sc1nc2c(c(=O)[nH]c(=O)n2C)n1C/C=C(/C)Cl (stereo not drawn),-82

row,Compound,"hERG current change (%, negative = inhibition) at 10uM [%]"
1,CCN(CC)S(=O)(=O)c1cccc(-c2nnc(SCC(N)=O)n2CCc2ccccc2)c1,-37.3
2,CCOC(=O)N1CCN(C(=O)COc2ccc([N+](=O)[O-])cc2)CC1,-43
3,O=C(CCCN1C(=O)/C(=C/c2ccccc2Cl)SC1=S)NNC(=O)c1ccncc1,2.34
4,CCCCC1=CC2=CC(=O)C(C)(OC(=O)CC)C(=O)C2=CN1Cc1ccco1 (stereo not drawn),-32
5,CS(=O)(=O)N(CC(=O)N1CCN(c2ccc(F)cc2)CC1)c1cccc(Cl)c1,-49.9
6,CC(=O)c1cccc(N(CC(=O)Nc2ccc(S(=O)(=O)N3CCOCC3)cc2)S(C)(=O)=O)c1,8.48
7,CC(=O)C(C(C)=O)C(c1ccccc1)c1nc2ccccc2[nH]c1=O (stereo not drawn),14.1
8,CC(C)(OC(=O)NC(=O)C(F)(F)F)C(C)(C)OC(=O)NC(=O)C(F)(F)F,31.4
9,COC(=O)C(C)n1cnc2c(nnn2Cc2ccc(Cl)cc2)c1=O (stereo not drawn),-16.4
10,Cc1c(NC(=S)N/N=C/C=C/c2ccccc2)c(=O)n(-c2ccccc2)n1C,11.2
11,CCCc1c(C(=O)N/N=C(/C)c2ccncc2)nnn1-c1nonc1N,0.629
12,C=CCc1ccc(OCC(O)CO)c(OC)c1 (stereo not drawn),11.6
13,CCc1nnc(NC(=O)CSc2nc3[nH]c(=O)cc(O)c3s2)s1,-0.838
14,Cc1ccc(-c2cc(-c3ccccc3Cl)c(C#N)c(N)n2)o1,3.05
15,Cc1ccc(S(=O)(=O)N(C)CC(=O)N2CCCc3ccccc32)cc1,-16.1
16,Cc1cccc(NC(=O)[C@H](Cc2ccccc2)NC(=O)[C@@H]2Cc3ccccc3CN2)c1,-0.0161
17,CN1CCCN(c2ccc([N+](=O)[O-])nc2)CC1,2.45
18,Cn1c(=O)n(CCc2ccccc2)c(=O)c2c1nc1n2CCCN1c1ccccc1,-20.7
19,O=C(Nc1c(-c2ccccc2)nc2ncccn12)c1cc2ccccc2oc1=O,-12.2
20,CC1CCN(CC(=O)Nc2ccccc2C(=O)NC2CC2)CC1,-17.4
21,Brc1cccc(OCCN2CCOCC2)c1.O=C(O)C(=O)O,19
